This is a sample that favours compounds with a hit; in the whole collection about 3.1% have one here.
miR-122 sensor – inhibitors of miR-122 in Huh7 cells. activation (reporter increase), % at 12.5 µM. 0.3% of 340,000 active. Huh7 miR-122 Renilla luciferase sensor, 48 h; neutral wells = 0, positive control = 100. AID 602342;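 active means mean replicate activation score at least 90 and every replicate individually at or above 90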;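 further: higher luciferase means less miR-122 activity so hits act as miR-122 inhibitors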
INS-1E GSIS act – primary screen for activators of insulin secretion dependent on glucose, INS-1E cells, GLuc reporter luminescence | INS-1E GLuc reporter insulin secretion, 2-3 h | activation, % at 16.6 µM | 0.61% of 370,000 active | AID 743287;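 active means lowest replicate activation of at least 40%, so every replicate reaches that level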;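 further: 0% = median of neutral control wells and 100% = median of IBMX positive control wells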
Statin myotox sup – suppression of simvastatin myotoxicity. C2C12 myotubes + simvastatin, ATP luminescence, 48 h; scaled: DMSO 0, geranylgeraniol control 100. rescue of ATP level, % at 7.49 µM. 0.78% of 330,000 active. AID 602340;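 active means mean ATP rescue above about 67%, or every replicate alone reaching that limit, limit read from the data, passing the limit was not always enough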;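 further: myotubes were challenged with 10 µM simvastatin during compound exposure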
PAX8 inh HTS – inhibitors of PAX8 transcriptional activity in RMG-I cells; RMG-I TPO-luciferase reporter, SteadyGlo, 24 h; 1.2% of 360,000 active; inhibition, % at 12.6 µM;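 active means mean replicate inhibition at least 60% with every replicate also reaching 60%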;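 further: luciferase light reporting Pax8 driven TPO promoter activity; plate controls were median of neutral control wells for no effect and mitoxantrone controls for full effect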
HIV Env fusion – HIV envelope-mediated fusion inhibition; HeLa-JRFL Env/CEM21 cell fusion, luciferase; inhibition, % at 12.3 µM; 1.1% of 360,000 active; AID 651610;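 active means mean replicate inhibition score of at least 50 and every replicate individually at or above 50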;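 further: 0% = plate neutral controls and 100% = maraviroc near 300 nM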
EWS-Fli inh – inhibitors of EWS/Fli oncoprotein transcriptional activity; A673 NR0B1-luciferase reporter, viability-normalised; inhibition, % at 12.6 µM; 0.67% of 350,000 active;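 active means mean inhibition of at least 50% after viability correction, with every replicate also passing that limit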;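 further: firefly luciferase signal divided by Alamar Blue viability fluorescence both relative to DMSO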
* marks the source's active call; other numbers are inactive results; ? = inconclusive; nt = no result shown; [ ] = remark or other dose.

SMILES	miR-122 sensor	INS-1E GSIS act	Statin myotox sup	PAX8 inh HTS	HIV Env fusion	EWS-Fli inh
CCNC(=O)[C@@H]1[C@@H](CO)[C@@H]2Cn3c(ccc(-c4ccccc4F)c3=O)[C@@H]2N1C(C)=O	6[16.7 µM]	1	6	1	nt	-1
C[C@@H]1CN([C@@H](C)CO)S(=O)(=O)c2ccc(C3=CCCCC3)cc2O[C@H]1CN(C)Cc1cccc(C(=O)O)c1	8[16.7 µM]	-10	-2	-12	nt	9
CO[C@@H]1CN(C)C(=O)c2cc(NC(=O)c3ccccc3)ccc2OC[C@H](C)NC[C@H]1C	2[16.7 µM]	8	23	7	-2[16.7 µM]	5
Cc1cccc(Nc2nc(N)nc(CN3CCN(c4ccccc4)CC3)n2)c1	-3	nt	-31	16	-5	nt
CCNC(=O)[C@@H]1[C@@H](CO)[C@@H]2Cn3c(ccc(-c4ccc(OC)cc4)c3=O)[C@H]1N2S(C)(=O)=O	2[16.7 µM]	9	16	4	nt	6
O=C(NN=Cc1cc(Cl)ccc1[N+](=O)[O-])c1cccc2ccccc12	nt	5	nt	-8	-11	1
OC[C@@H]1[C@@H](c2ccc(C#CC3CCCC3)cc2)[C@H]2CN(CCC(F)(F)F)CCCCN12	-4[16.7 µM]	170*	-2	-25	nt	25
O=C(CN1CCOCC1)NCC[C@H]1CC[C@@H](NC(=O)Nc2ccc(Cl)cc2)[C@H](CO)O1	nt	4	3	4	-12[16.7 µM]	0
CCOc1ccc(CC(=NCCc2ccccc2)C2=C(O)CC(C)(C)CC2=O)cc1OCC	-3	-20	nt	-9	1	nt
COc1ccc(S(=O)(=O)Nc2ccc3c(c2)C(=O)N([C@@H](C)CO)C[C@H](C)[C@@H](CN(C)Cc2ccncc2)OCCCC[C@@H](C)O3)cc1	6[16.7 µM]	-14	nt	-13	-12[16.7 µM]	2
O=C(NC1CCCCC1)C(c1cccnc1)N(C(=O)CCl)c1cccc(Cl)c1 (configuration not stated)	-3	6	12	29	nt	58*
CCN1/C(=C/c2ccc3cccc(C)c3[n+]2CC)Sc2ccccc21	-31	-34	nt	nt	59*	nt
C[C@@H]1CN([C@@H](C)CO)C(=O)c2cc(C#CC3CCCCC3)cnc2O[C@H]1CN(C)S(C)(=O)=O	5[16.7 µM]	-6	53	-6	-20[16.7 µM]	-58
COCCNC(=S)N(C)[C@H]1C[C@H]2c3[nH]c4cccc(-c5ccccc5)c4c3CCN2C(=O)[C@H]1[C@H](C)O	nt	-18	nt	0	59*	27
CCCNC(=O)C[C@@H]1CC[C@H]2[C@@H](COC[C@H](O)CN2C(=O)Nc2cccc(Cl)c2)O1	-1[16.7 µM]	-8	-7	nt	nt	nt
CCCC#Cc1ccc2c(c1)[C@@H]1[C@@H](CCN1S(=O)(=O)c1ccc(F)cc1)[C@@H](CO)N2C	-7[16.7 µM]	2	36	9	nt	14
Cc1noc(C)c1S(=O)(=O)N(C)C[C@@H]1Oc2c(NC(=O)C3CCCCC3)cccc2C(=O)N([C@H](C)CO)C[C@@H]1C	197*[16.7 µM]	9	-83	nt	nt	7
C[C@@H]1CCCCO[C@H](CN(C)C(=O)NC2CCCCC2)[C@@H](C)CN([C@H](C)CO)C(=O)c2cc(NC(=O)Nc3ccc4c(c3)OCO4)ccc2O1	-2[16.7 µM]	-1	nt	-25	0[16.7 µM]	-5
CC(=O)Nc1ccc(S(=O)(=O)NCc2cccnc2)cc1	nt	-7	nt	nt	-40	nt
COc1cc(C=C2CCCC(=Cc3ccc(OCC4CO4)c(OC)c3)C2=O)ccc1OCC1CO1 (configuration not stated)	nt	-22	nt	30	-55	68*
COC(=O)C1=C(C)N(Cc2ccc(C(F)(F)F)cc2)C(=NCc2ccc(C(F)(F)F)cc2)NC1c1ccccc1 (configuration not stated)	nt	nt	nt	40	38	40
CCCn1c(=N)n(CC(O)COc2ccc(C)cc2)c2ccccc21 (configuration not stated)	nt	-14	-19	-9	-72	24
O=C(CN1C(=O)c2ccccc2S1(=O)=O)Nc1ncc(Cl)cc1Cl	0	21	-21	39	nt	58*
COc1ccc(-c2c(-c3cc(OC)cc(OC)c3)n(C)c3ccc(-c4ccc5c(c4)OCCO5)cc23)cc1	6	-1	9	3	56*	5
COC(=O)[C@@H](CC(C)C)NS(=O)(=O)N(Cc1ccccc1)[C@@H](CC(C)C)C(=O)OC	0	-31	-3	-20	55*	5
SMILES	miR-122 sensor	INS-1E GSIS act	Statin myotox sup	PAX8 inh HTS	HIV Env fusion	EWS-Fli inh
C[C@@H]1CCCCO[C@@H](CN(C)C(=O)c2ccccc2)[C@H](C)CN([C@@H](C)CO)C(=O)c2cc(NC(=O)NC3CCCCC3)ccc2O1	-2[16.7 µM]	-13	?	2	-5[16.7 µM]	9
Cc1ccc(NS(=O)(=O)c2cc(C(=O)N(C)C3CCN(C)CC3)ccc2Cl)cc1Cl	35	14	0	3	75*	8
CNC[C@@H]1Oc2c(NC(=O)Nc3ccc(C(F)(F)F)cc3)cccc2C(=O)N([C@H](C)CO)C[C@H]1C	-6[16.7 µM]	-18	12	13	2[16.7 µM]	2
CCN1C(=C(C#N)C#N)C=Cc2cc(C)ccc21	-9	7	-3	-4	-34	1
CCOc1ccc(S(=O)(=O)Nc2ccccc2C(=O)N(C)C2CCN(C)CC2)cc1	2	17	19	-3	nt	-9
O=C(CCN1CCCCC1)NCC[C@H]1CC[C@@H](NC(=O)C2CCCC2)[C@H](CO)O1	nt	5	5	-8	2[16.7 µM]	-6
Cc1cc(Cl)ccc1OCC(=O)N1CCCCC1	7	nt	-23	nt	nt	nt
O=C(COc1ccc2c(c1)OCO2)Nc1ccc2c(c1)oc1ccccc12	1	81*	3	nt	nt	nt
COC(=O)[C@]12C[C@H](CC(=O)NCc3cccc4ccccc34)C(=O)N(CCC3=CCCCC3)C1=C[C@H](C(C)(C)C)O[C@@H]2C	nt	-8	nt	7	87*	12
Cc1nn(-c2ccccc2)c(N2CCCC2)c1/C=N/NC(=S)Nc1ccc(F)cc1	4	75*	-5	-21	6	-2
C[C@H](CO)N1C[C@H](C)[C@@H](CN(C)S(=O)(=O)c2ccc(Cl)cc2)Oc2ccc(NC(=O)c3ccncc3)cc2C1=O	5[16.7 µM]	4	-8	-6	nt	16
C[C@H](CO)N1C[C@H](C)[C@@H](CN(C)S(C)(=O)=O)Oc2ccc(NS(=O)(=O)c3cccs3)cc2C1=O	-3[16.7 µM]	-3	7	nt	nt	-16
CC(=O)Nc1ccc(Nc2nc(-c3c(C)nc4ccccn34)cs2)cc1	11	49*	-82	39	-198	57*
C[C@H](CO)N1C[C@H](C)[C@H](CN(C)S(=O)(=O)c2ccccc2F)Oc2ncc(/C=C/c3ccccc3)cc2C1=O	22[16.7 µM]	-9	?	-53	71*[16.7 µM]	6
COc1ccc(/C=C/c2nc(S(=O)(=O)c3ccccc3)c(NCCCN(C)C)o2)cc1OC	-4	59	13	-14	74*	4
CC(=O)N1c2ccccc2N(Cc2ccc(C)cc2C)C(=O)C1(C)C	15	6	nt	27	-52	54*
CCOC(=O)C1=C(COC(=O)c2cccs2)NC(=O)NC1C (configuration not stated)	nt	59*	-9	-6	nt	0
COc1ccc(S(=O)(=O)N(C)C[C@@H]2Oc3ncc(-c4cccc(OC)c4)cc3C(=O)N([C@H](C)CO)C[C@@H]2C)cc1	13[16.7 µM]	-11	17	nt	7[16.7 µM]	8

Screens deposited in PubChem BioAssay by Broad Institute.
